According to the supplement of paper PMC4166925:
± gives the standard deviation of the averaged measurements. Over roughly 33,000 sequences, “E-score (dimensionless, -0.5 to 0.5)” has its median near -0.046; the highest 2% begin near 0.36. What follows is part of a selection rich in the highest values, with near analogues and random picks from the rest.

test system: T1, SpTbr T-box DNA-binding domain (GST fusion); experiment: PBM E-score of 8-mer (E-score (dimensionless, -0.5 to 0.5)); Tbr is Tbrain of the sea star Patiria miniata (Pm) or the sea urchin Strongylocentrotus purpuratus (Sp); higher = stronger binding preference; details: the construct has about 5 more residues each side
T1 sequence: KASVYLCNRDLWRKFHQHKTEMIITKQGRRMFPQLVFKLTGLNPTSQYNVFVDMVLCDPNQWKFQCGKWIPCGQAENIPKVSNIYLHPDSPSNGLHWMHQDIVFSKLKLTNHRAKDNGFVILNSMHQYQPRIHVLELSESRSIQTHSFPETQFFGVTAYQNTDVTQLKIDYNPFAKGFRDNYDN
Method in brief: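 Universal Agilent oligonucleotide arrays, made double-stranded by primer extension, were incubated with 200 nM GST-fused Tbr T-box DNA-binding domain in PBS (pH 7.5). The protein was expressed in BL21 E. coli at 20 °C and purified by glutathione affinity chromatography. After scanning and quantification, the Universal PBM Analysis Suite assigned an enrichment E-score to each ungapped 8-mer, averaged over duplicate arrays.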

Row | Sequence | PBM E-score of 8-mer
1 | GCCGTGAA | 0.354 ± 0.018
2 | ACAACACT | 0.345 ± 0.0051
3 | GCTGATCA | 0.179 ± 0.059
4 | GTGAGAAC | 0.4469 ± 0.0042
5 | CTCACGCA | 0.375 ± 0.022
6 | CACTCGGC | 0.143 ± 0.021
7 | AGCAACAA | 0.1945 ± 0.00053
8 | ATCGTGAG | 0.208 ± 0.0056
9 | CACACATA | 0.3998 ± 0.0028
10 | CTGACACA | 0.356 ± 0.022
11 | CACCTAGG | 0.392 ± 0.012
12 | AAGGTGGA | -0.0733 ± 0.085
13 | AGTGTGGA | 0.373 ± 0.035
14 | AACCTTTC | -0.0391 ± 0.099
15 | ACTTCGAG | 0.0665 ± 0.024
16 | TACCTATA | -0.192 ± 0.0052
17 | CACCTTCC | 0.401 ± 0.014
18 | CACGCCTA | 0.375 ± 0.016
19 | ATCGGCTG | 0.0647 ± 0.039
20 | AGTGTGTA | 0.229 ± 0.018
21 | GGCGTTAA | 0.387 ± 0.0042
22 | TCATTGAA | -0.129 ± 0.0043
23 | GTTGTTGA | 0.239 ± 0.044
24 | GTGGTGCA | 0.0312 ± 0.0088
25 | CCTGCTAA | 0.269 ± 0.031

Row | Sequence | PBM E-score of 8-mer
26 | TCTGTTAA | 0.131 ± 0.02
27 | AACACTCA | 0.31 ± 0.0041
28 | CCAAGGCA | -0.112 ± 0.0028
29 | AACGAGCG | 0.0213 ± 0.0072
30 | GCACCCGC | 0.305 ± 0.035
31 | ACACACCT | 0.44741 ± 0.0002
32 | ACTCAAGC | -0.127 ± 0.023
33 | CTCCTCTC | 0.0391 ± 0.091
34 | CAGTGCGC | 0.00847 ± 0.051
35 | GAGTATGA | -0.047 ± 0.066
36 | AAGGTGCA | 0.35 ± 0.01
37 | AGACACCG | 0.0814 ± 0.026
38 | CCGACACG | 0.253 ± 0.034
39 | AGTGTTGC | 0.346 ± 0.0099
40 | TCTGTCAA | 0.109 ± 0.046
41 | TGAGAGAA | 0.0644 ± 0.036
42 | CACCTCTA | 0.416 ± 0.0043
43 | CGTCAACA | 0.356 ± 0.0058
44 | ACTTAAGT | -0.0767 ± 0.13
45 | CCTGCGAA | 0.367 ± 0.0099
46 | ACCTGTCT | 0.104 ± 0.0037
47 | AAGAAGTA | -0.119 ± 0.082
48 | CTTTGACA | 0.174 ± 0.035
49 | AACCTAAG | -0.133 ± 0.0067
50 | ACGCCTCA | 0.331 ± 0.01

Row | Sequence | PBM E-score of 8-mer
51 | CGCACATC | 0.338 ± 0.022
52 | ATCACTTC | 0.226 ± 0.033
53 | CCTTCCGC | 0.168 ± 0.062
54 | ACAGGTGA | 0.373 ± 0.0074
55 | TGGGTGAA | -0.137 ± 0.0066
56 | GAATCAGC | -0.196 ± 0.017
57 | CGGCCGAA | -0.16 ± 0.027
58 | CCAGCTTC | -0.142 ± 0.058
59 | AATGGCTG | -0.183 ± 0.012
60 | GACCTCTA | -0.234 ± 0.033
61 | CACTCTCA | 0.317 ± 0.00081
62 | GATCGAGA | 0.00394 ± 0.097
63 | CGGTGCTA | 0.258 ± 0.035
64 | ACTCACCA | -0.0326 ± 0.014
65 | AACCTTTA | 0.000765 ± 0.041
66 | AAGACCTT | -0.259 ± 0.0063
67 | TATGTGAA | 0.17 ± 0.07
68 | TAGTGAGA | 0.209 ± 0.089
69 | ACTAACAC | 0.402 ± 0.0071
70 | AACCTGGC | 0.0794 ± 0.017
71 | AATGGGAA | -0.188 ± 0.032
72 | CACACGTC | 0.451 ± 0.0092
73 | AGCATTAT | 0.00754 ± 0.061
74 | ATCGCGCA | 0.151 ± 0.015
75 | ACTAACAG | 0.1931 ± 0.00053

Row | Sequence | PBM E-score of 8-mer
76 | CAGCGTGG | -0.111 ± 0.012
77 | CCTATTCG | -0.116 ± 0.11
78 | ACGCCCAT | 0.0516 ± 0.054
79 | AGTTGGCC | -0.112 ± 0.0038
80 | GACACCCA | 0.374 ± 0.032
81 | CACAACAC | 0.3898 ± 0.0017
82 | AAGCGCGG | 0.136 ± 0.063
83 | AGCACCTG | 0.398 ± 0.0042
84 | GTTGACAA | 0.389 ± 0.016
85 | AGCGTGAC | 0.3372 ± 0.0013
86 | ATTCACCG | 0.0187 ± 0.041
87 | CCTCGCAA | 0.102 ± 0.077
88 | ACTTGCGA | 0.388 ± 0.021
89 | AGATTAGC | 0.0489 ± 0.043
90 | TAACCTGA | -0.0659 ± 0.025
91 | CTGACAGC | 0.318 ± 0.0042
92 | GAGTCGAC | 0.107 ± 0.061
93 | AGTAACAC | 0.3552 ± 0.0029
94 | GCGTGCCA | 0.128 ± 0.01
95 | ATCGCAAG | 0.177 ± 0.03
96 | ACACCCTC | 0.402 ± 0.016
97 | GTGTCATA | 0.404 ± 0.022
98 | GGTTGTTA | 0.213 ± 0.048
99 | AGAAGACA | 0.0347 ± 0.065
100 | AATTCAGC | -0.016 ± 0.024

Row | Sequence | PBM E-score of 8-mer
101 | ATTAGCAG | 0.0716 ± 0.046
102 | CCTCAGAC | -0.204 ± 0.031
103 | CTGGGGAA | 0.00742 ± 0.052
104 | AGAAGACT | -0.285 ± 0.046
105 | ACGACACC | 0.419 ± 0.02
106 | ATGTTGGA | -0.0349 ± 0.065
107 | GCTCCTAC | 0.0646 ± 0.0047
108 | CCCGACAC | 0.367 ± 0.017
109 | CTAGTTTA | -0.132 ± 0.14
110 | CCAATAAG | -0.199 ± 0.0037
111 | AGAGGAGA | -0.116 ± 0.043
112 | GGGGTACC | -0.1738 ± 0.00025
113 | CTTTTTTC | -0.0265 ± 0.039
114 | CTAACACC | 0.464 ± 0.005
115 | CGTTCGCC | 0.11 ± 0.024
116 | AAAGCAGT | -0.167 ± 0.049
117 | AGGTGGGG | 0.238 ± 0.056
118 | CTAAACCA | -0.0751 ± 0.046
119 | CGGGTGAA | -0.3489 ± 0.0032
120 | GCAGTGCC | -0.102 ± 0.027
121 | GCAATGCC | -0.174 ± 0.032
122 | CAGAATGC | 0.0116 ± 0.023
123 | CTTCCTCC | -0.204 ± 0.065
124 | GGCCGTAC | -0.249 ± 0.0084
125 | CACGCAGA | 0.0713 ± 0.028

Row | Sequence | PBM E-score of 8-mer
126 | AATGTGTG | 0.4245 ± 0.0035
127 | AATTCACA | 0.297 ± 0.035
128 | AGGTGGTG | 0.34049 ± 0.00016
129 | GCGCGCGA | 0.316 ± 0.041
130 | AGTGTTTG | 0.219 ± 0.041
131 | CTGTCATA | 0.122 ± 0.036
132 | CAGGTGCG | 0.454 ± 0.01
133 | ACACTTTC | 0.402 ± 0.027
134 | GCGTGCGA | 0.317 ± 0.025
135 | ATTCACAC | 0.4807 ± 0.0029
136 | TGACGTAA | -0.098 ± 0.019
137 | ACGAACCG | 0.192 ± 0.063
138 | AACACTGA | 0.0941 ± 0.085
139 | CTCACCAC | 0.218 ± 0.037
140 | ATGTCAGA | -0.15 ± 0.011
141 | CCACTTAC | 0.161 ± 0.0085
142 | TCGCCAGA | 0.0255 ± 0.017
143 | AGCGCGAC | 0.253 ± 0.026
144 | ACTTCACA | 0.357 ± 0.02
145 | ATGTGGAA | 0.0153 ± 0.034
146 | GCTTGCTA | -0.156 ± 0.02
147 | CCTCCTAA | -0.2059 ± 0.001
148 | CTCACACA | 0.438 ± 0.0081
149 | ACACCTCA | 0.4607 ± 0.0039
150 | ACACTTGG | 0.367 ± 0.022

Row | Sequence | PBM E-score of 8-mer
151 | AAGGTTAG | -0.0571 ± 0.0011
152 | GTATGGCA | 0.0595 ± 0.0057
153 | CTGTGAAG | 0.296 ± 0.027
154 | GGTAGACA | -0.025 ± 0.028
155 | TACACCAA | 0.0641 ± 0.095
156 | CTGACATC | -0.107 ± 0.031
157 | AGAAGTAT | -0.0503 ± 0.0051
158 | ACTGCGAT | 0.117 ± 0.0014
159 | ATGCTTCG | 0.0174 ± 0.071
160 | CACAAGTC | 0.166 ± 0.039
161 | CACTGAGC | 0.00197 ± 0.0073
162 | ATAGATCG | 0.0137 ± 0.011
163 | CGTCACAC | 0.43 ± 0.011
164 | CACCGCCG | 0.151 ± 0.1
165 | CGCTAAAC | 0.187 ± 0.1
166 | AACGCATA | 0.0089 ± 0.0093
167 | AAGGAGGG | -0.0491 ± 0.018
168 | GGTTGCGA | 0.266 ± 0.015
169 | GGCGACAA | 0.3676 ± 0.0007
170 | CCGATCAA | 0.0887 ± 0.014
171 | CACTTGTC | 0.375 ± 0.012
172 | AAGTAGAA | 0.0466 ± 0.046
173 | CAGCTCGG | -0.132 ± 0.057
174 | GCGGTGTA | -0.122 ± 0.012
175 | ATCGACAA | 0.213 ± 0.0072
